Results: PubChem BioAssay (NCI)
Several values for one entry are separate records, joined by “and”; a condition that tells them apart may be missing. Equal entries are not always repeated. This is part of a sample that, as a whole, favours compounds with a hit. Of some 83,000 tested, about 20% had one in any assay.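 Treatment: one concentration, 48 hours, 96-well format. Scoring: percent growth, with anything below 10 considered active.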 Activity calls are given as the source filed them.

System: HL-60(TB) leukemia
Assay: NCI-60 one-dose screen, 48 h (100 = growth as untreated, 0 = no growth, -100 = all killed)
Conditions: 10 µM unless noted

| SMILES | growth |
| --- | --- |
| CCn1nc(-c2ccccn2)c2cccnc2c1=S | 37.4% (inactive) |
| O=C1Nc2cc(-c3ccncc3)ccc2/C1=C/c1ccc[nH]1 | 99.9% (inactive) |
| O=C(NNc1ccccc1)c1ccccc1 | 7.78% (active) and -1.5% (active) |
| CCN1C(=O)N(c2ccccc2)C2NN=c3s/c(=C4\C(=O)N(C(C)C)c5ccccc54)c(=O)n3C21 (stereo not given) | -16.1% (active) |
| C[N+](C)=c1ccc2nc3c(cc(Nc4ccccc4)c4ccccc43)oc-2c1 | 25.8% (inactive) |
| Cc1[nH]c2ncnc(Oc3ccc(NC(=O)Nc4ccc(Cl)c(C(F)(F)F)c4)cc3)c2c1C | 65.6% (inactive) |
| O=C(Nc1cccc(-n2ccc3c(NC(=O)c4ccccc4)nccc32)c1)c1ccc(Cl)c(C(F)(F)F)c1 | -32.3% (active) and 56.6% (inactive) |
| O=S(=O)(NCCCNc1nccc(-c2c(-c3cccc(O)c3)nc3occn23)n1)c1ccc(F)cc1 | 72.3% (inactive) |
| O=C(O)c1ccc2c(c1)CCC2 | 68.3% (inactive) |
| CN1CCCC1c1cccnc1 (stereo not given) | 105% (inactive) |
| CN(C)Cc1ccc[nH]1 | 109% (inactive) |
| COc1cc2oc(-c3ccc(O)cc3)cc(=O)c2c(O)c1I | 99% (inactive) |
| Cc1n[nH]c(C)c1N=Nc1cccc2c1C(=O)c1ccccc1C2=O | 96.3% (inactive) |
| O=C(NNc1nccc(Nc2ccc(S(=O)(=O)Nc3ccncc3)cc2)n1)c1ccccc1 | 119% (inactive) |
| CC(CN(C)C)CN1c2ccccc2Sc2ccccc21 (stereo not given) | 91.3% (inactive) and 105% (inactive) and 94.5% (inactive) |
| CS(=O)(=O)Nc1ccc(Nc2c3ccccc3nc3cc([N+](=O)[O-])ccc23)cc1 | -8.01% (active) |
| N#CC1=C(N)Oc2c(sc3c(F)cccc23)C1c1ccc(F)cc1 (stereo not given) | 5.96% (active) |
| Cc1ccc(NC(=S)NNC(=S)NNc2ccccc2)cc1C | 20.4% (inactive) |
| CC(=O)CC(=O)OC/C=C(/C)CCC=C(C)C | 124% (inactive) |
| COc1ccc(/C=C/C(=O)c2ccc(OC)c(OC)c2)cc1O | 81.5% (inactive) |

| SMILES | growth |
| --- | --- |
| Cc1cccc(Cc2cnc(NC(=O)/C=C/c3ccco3)s2)c1 | -44.8% (active) |
| COc1cc(/C=C/C(=O)c2c(C)nc3ccccc3c2C)ccc1OCCCN1CCN(C(=O)c2ccco2)CC1 | 74.7% (inactive) |
| C=C1C(=O)O[C@H]2[C@H]1CC/C(COC(=O)NCCc1ccc(OC)c(OC)c1)=C\CC[C@@]1(C)O[C@@H]21 | 30.7% (inactive) |
| COc1ccc([C@H]2[C@@H](F)C(=O)N2c2cc(OC)c(OC)c(OC)c2)cc1F | -14.7% (active) |
| CC/C=C\C[C@H](O)C/C=C1/C(=O)C(Cl)=C[C@@H]1C/C=C\CCCC(=O)O | 19.4% (inactive) |
| O=C1Nc2ccc(I)cc2C1=O | 111% (inactive) |
| CC(=O)O[C@H]1C(=O)[C@@]2(C)C([C@H](OC(=O)c3ccccc3)[C@]3(O)C[C@H](OC(=O)[C@H](O)[C@@H](NC(=O)c4ccccc4)c4ccccc4)C(C)=C1C3(C)C)[C@]1(OC(C)=O)CO[C@@H]1C[C@@H]2O (stereo not given in full) | 9.14% (active) |
| Nc1ncnc2nc(Br)[nH]c12 | 90.3% (inactive) |
| Cc1ccc(NC(=O)c2ccc(CN3CCN(C)CC3)cc2)cc1Nc1nccc(-c2cccnc2)n1 | 107% (inactive) and 89.8% (inactive) |
| NC(=S)N/N=C(\c1ccc(Br)cc1)C1CC1 | 65.6% (inactive) and 64.8% (inactive) |
| COc1ccc(/C=N\NC(=O)c2cc(-c3ccc(Br)cc3)n(-c3ccc(S(N)(=O)=O)cc3)n2)cc1 | 33.5% (inactive) |
| O=C(NCCCCNC(=O)OCc1ccc2c(Cl)cc(Cl)c(O)c2n1)OCc1ccc2c(Cl)cc(Cl)c(O)c2n1 | -49.2% (active) |
| O=CN1N=C(c2ccc(Cl)cc2)CC1c1cccc(Nc2ccnc3cc(Cl)ccc23)c1 (stereo not given) | -24.6% (active) |
| CCn1cc(C(=O)O)c(=O)c2cc(F)c(N3CCN(CC(=O)Nc4ccc(C(C)=O)cc4)CC3)cc21 | 95.7% (inactive) |
| COc1ccc(/C=C/C(=O)c2cccc(NS(C)(=O)=O)c2)cc1 | 79.6% (inactive) |
| COc1ccc2c(=O)cc(C(Cl)(Cl)Cl)oc2c1 | -32.6% (active) |
| Cc1cc(Cl)nc(N(CCNc2ccnc3cc(Cl)ccc23)Cc2ccco2)n1 | -47.7% (active) |
| COC(=O)C(=C\c1ccc2c(c1)OCO2)/C(=C/c1ccc2c(c1)OCO2)C(=O)OC | 112% (inactive) |
| CCN(CC)CCNC(=O)c1c(C)[nH]c(/C=C2\C(=O)Nc3cc(NC(=O)NC(=O)c4ccc(OC)cc4F)ccc32)c1C | 95.9% (inactive) |
| CCO/C=N/C1=C(C#N)C(c2ccc(OC)cc2)c2sc3c(F)cccc3c2O1 (stereo not given) | -9.87% (active) |
